# Measured values reported in PubChem BioAssay.
# Active and inactive are the calls of the source. Unless noted, no stated cut-off is given here; in the data, active means inhibition above about 80%; inactive means the rest.
# Columns and labels:
# [1] = growth inhibition, single agent or in combination, cell-based, chromothripsis tumors, cisplatin or BGB combos (AID 1671449); conditions: LFS_MB_P medulloblastoma cells;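 further: cells exposed for 96 hours; 0% = vehicle DMSO and 100% = killing by high DMSO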
# [2] = growth inhibition, single agent and combos, cell-based, chromothripsis tumors, cisplatin or BGB combos (AID 1671450); conditions: HDN33 neuroblastoma cells, stronger effect = higher value;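 further: cells exposed to compound for four days; 0% = vehicle DMSO and 100% = cell killing by high DMSO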
# [3] = growth inhibition, single agents and combos, ICB984, cell-based, cisplatin or BGB combos, synergistic combos for chromothripsis tumors (AID 1671451; call rule not given here;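 further: cells exposed for 96 hours before readout; 0% = vehicle DMSO and 100% = killing by high DMSO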); conditions: ICB984 medulloblastoma cells, drug combinations, stronger effect = higher value
# [4] = growth inhibition, single agents and combos, LFS_MB_1R, cell-based, cisplatin or BGB combos, synergistic combos for chromothripsis tumors (AID 1671452); conditions: LFS_MB_1R medulloblastoma cells, stronger effect = higher value;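 further: cells exposed for 96 hours before readout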
# [5] = growth inhibition, single agents and combos, HTB85, cell-based, BGB or cisplatin IC20 combos, synergistic combos for chromothripsis tumors (AID 1671453); conditions: HTB85 osteosarcoma cells, drug combinations, stronger effect = higher value;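 further: cells exposed for 96 hours before readout; 0% = vehicle DMSO and 100% = high DMSO killing control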
# [6] = growth inhibition, single agents and combos, CRL2098, cell-based, BGB or cisplatin IC20 combos, synergistic combos for chromothripsis tumors (AID 1671454); conditions: CRL2098 osteosarcoma cells, drug combinations, stronger effect = higher value;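 further: cells exposed for 96 h before readout; 0% = vehicle DMSO and 100% = killing by high DMSO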
# [7] = growth inhibition, single agents and combos, HD-MB03, cell-based, BGB or cisplatin IC20 combos, synergistic combos for chromothripsis tumors (AID 1671455; in the data active means inhibition above about 83%;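 further: 0% = vehicle DMSO and 100% = high DMSO as cytotoxic control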); conditions: HD-MB03 medulloblastoma cells, stronger effect = higher value
# [8] = growth inhibition, single agents and combos, UWB1.289, cell-based, BGB or cisplatin combos, synergistic combos for chromothripsis tumors (AID 1671456); conditions: UWB1.289 ovarian carcinoma cells, stronger effect = higher value;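 further: cells exposed to compound for four days; 0% = vehicle DMSO and 100% = killing by high DMSO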
# [9] = growth inhibition, single agents and combos, LFS_MB_2R, cell-based, cisplatin combos, synergistic combos for chromothripsis tumors (AID 1671457); conditions: LFS_MB_2R medulloblastoma cells, stronger effect = higher value;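 further: cells exposed to compound for four days before readout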
# [10] = growth inhibition, MDA-MB-436, cell-based, BGB or cisplatin combos, synergistic combos for chromothripsis tumors (AID 1671458; call rule not given here;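 further: cells exposed for 96 hours; 0% = vehicle DMSO and 100% = killing by high DMSO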); conditions: MDA-MB-436 breast carcinoma growth inhibition, drug combinations, stronger effect = higher value
# [11] = UWB1.289_BRCA1 ovarian cancer growth, cell-based, BGB or cisplatin combinations (AID 1671459); conditions: UWB1.289 BRCA1 ovarian carcinoma, drug combinations, stronger effect = higher value
# [12] = drug combination toxicity in non-malignant astrocytes – cell-based, BGB or cisplatin IC20 combos, cytotoxicity control for chromothriptic childhood tumor combination screen (AID 1671460); conditions: Human astrocytes, viability inhibition, drug combinations, at 0.5 µM, stronger effect = higher value;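 further: cells exposed to compounds for 96 hours before viability readout; 0% = vehicle and 100% = killing control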
# [13] = BT084 cell growth, single and combined drugs, ICGC_MB145, cisplatin and BGB IC40 combos (AID 1671461); conditions: BT084 medulloblastoma cells, drug combinations, stronger effect = higher value;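 further: cells exposed to drugs for 96 hours; 0% = vehicle DMSO and 100% = high DMSO full killing control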
# [14] = RCMB18 cell growth, single agent and combined, cisplatin and BGB IC40 combos (AID 1671462); conditions: RCMB18 medulloblastoma cells, stronger effect = higher value;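 further: cells exposed to compound for four days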
# [15] = CRL1545 cell growth, single agent and combined, cisplatin and BGB IC20 combos (AID 1671464); conditions: CRL1545 osteosarcoma cells, stronger effect = higher value;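 further: cells exposed to compound for 96 hours before readout; 0% = vehicle DMSO and 100% = high DMSO killing control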
# [16] = at 0.5 µM, stronger effect = higher value
# [17] = measured here: combination with BGB IC20, at 0.005 µM
# [18] = measured here: combination with BGB IC40, at 0.005 µM
# [19] = measured here: combination with BGB IC40, at 0.05 µM
# [20] = measured here: combination with cisplatin, at 0.5 µM, stronger effect = higher value
# [21] = measured here: combination with cisplatin, at 5 µM, stronger effect = higher value
# [22] = measured here: with BGB IC20 combination, at 0.5 µM
# [23] = measured here: with cisplatin IC20 combination, at 0.5 µM
# [24] = measured here: 5 uM single agent, at 5 µM
# [25] = measured here: combination with cisplatin, at 0.5 µM
# [26] = measured here: combination with cisplatin, at 5 µM
# [27] = measured here: with BGB IC20, at 0.5 µM
# [28] = measured here: with BGB IC20, at 5 µM
# [29] = measured here: with cisplatin IC20, at 0.5 µM
# [30] = measured here: with cisplatin IC20, at 5 µM
# [31] = measured here: combination with BGB at IC20, at 0.5 µM
# [32] = measured here: combination with cisplatin at IC20, at 0.5 µM
# [33] = measured here: combo with BGB at IC20, at 0.5 µM
# [34] = measured here: combo with cisplatin at IC20, at 0.5 µM
# [35] = measured here: inhibition with BGB combination, at 0.05 µM
# [36] = measured here: inhibition with cisplatin combination, at 0.05 µM
# [37] = measured here: BGB combination, at 0.5 µM
# [38] = measured here: BGB combination, at 5 µM
# [39] = measured here: cisplatin combination, at 0.5 µM
# [40] = measured here: cisplatin combination, at 5 µM
# [41] = BGB combination, concentration series, at 5 µM
# [42] = cisplatin combination, concentration series, at 5 µM
# [43] = measured here: combo with BGB IC20
# [44] = measured here: combo with cisplatin IC20
# [45] = cisplatin combination, at 0.5 µM
# [46] = measured here: BGB IC40 combination 0.05 uM, at 0.05 µM
# [47] = measured here: BGB IC40 combination, at 0.05 µM
smiles,measurement,setting,value
N#Cc1ccc(OC2CCC(NC(=O)CCSc3nc4ccccc4c(=O)[nH]3)CC2)cc1 (stereo unspecified),inhibition,[1]; [16],-11.7% (inactive)
same,inhibition,[1]; [17],-15.6%
same,inhibition,[1]; [18],-25.5%
same,inhibition,[1]; [19],-19.3%
same,inhibition,[1]; [20],-29.6%
same,inhibition,[1]; [21],-57.3%
same,inhibition,"[2]; BGB combo, at 5 µM",8.7%
same,inhibition,[2]; at 0.5 µM,15.1% (inactive)
same,inhibition,"[2]; cisplatin combo, at 5 µM",37.4%
same,inhibition,[2]; [22],12.5%
same,inhibition,[2]; [23],15.6%
same,inhibition,"[2]; single agent, at 5 µM",35.9%
same,inhibition,"[3]; BGB IC20 combo, at 0.005 µM",-4.21%
same,inhibition,"[3]; BGB IC40 combo, at 0.005 µM",-8.75%
same,inhibition,"[3]; BGB IC40 combo, at 0.05 µM",7.9%
same,inhibition,[3]; at 0.5 µM,-30.9% (inactive)
same,inhibition,"[3]; cisplatin combo, at 0.05 µM",4.58%
same,inhibition,"[3]; cisplatin combo, at 0.5 µM",-24.9%
same,inhibition,"[3]; cisplatin combo, at 5 µM",-26.6%
same,inhibition,[3]; [24],2.34%
same,inhibition,[4]; at 0.5 µM,-15.5% (inactive)
same,inhibition,[4]; [19],-12.5%
same,inhibition,[4]; [25],-1.66%
same,inhibition,[4]; [26],-48.1%
same,inhibition,[5]; at 0.5 µM,8.65% (inactive)
same,inhibition,[5]; [27],1.42%
same,inhibition,[5]; [28],-9.23%
same,inhibition,[5]; [29],9.73%
same,inhibition,[5]; [30],-13.4%
same,inhibition,"[5]; single agent, at 5 µM",12.3%
same,inhibition,[6]; at 0.5 µM,-13.9% (inactive)
same,inhibition,[6]; [31],25.6%
same,inhibition,[6]; [32],-58.5%
same,inhibition,[7]; at 0.5 µM,5.55% (inactive)
same,inhibition,[7]; [33],2.46%
same,inhibition,[7]; [34],7.46%
same,inhibition,[8]; at 0.5 µM,13.3% (inactive)
same,inhibition,[8]; [35],-10.8%
same,inhibition,[8]; [36],9.73%
same,inhibition,[9]; at 0.5 µM,-13.3% (inactive)
same,inhibition,[9]; [25],-14.4%
same,inhibition,[9]; [26],-3.9%
same,inhibition,[10]; at 0.5 µM,3.61% (inactive)
same,inhibition,[10]; [37],-7.72%
same,inhibition,[10]; [38],-9.87%
same,inhibition,[10]; [39],1.31%
same,inhibition,[10]; [40],0.512%
same,inhibition,[11]; [41],24.2%
same,inhibition,[11]; at 0.5 µM,9.54% (inactive)
same,inhibition,[11]; [42],-12.4%
same,inhibition,[12],37.4% (inactive)
same,inhibition,[12]; [43],26.2%
same,inhibition,[12]; [44],40.6%
same,inhibition,[13]; at 0.5 µM,0.647% (inactive)
same,inhibition,[13]; [45],-17.2%
same,inhibition,"[13]; cisplatin combination, at 5 µM",-3.13%
same,inhibition,[13]; [46],-41.1%
same,inhibition,"[13]; single agent, at 5 µM",-16.5%
same,inhibition,[14]; at 0.5 µM,7.33% (inactive)
same,inhibition,"[14]; cisplatin combo, at 5 µM",-24.6%
same,inhibition,[14]; [47],-11.2%
same,inhibition,[14]; [25],27.6%
same,inhibition,"[14]; single agent, at 5 µM",-12.9%
same,inhibition,[15]; at 0.5 µM,-30% (inactive)
same,inhibition,[15]; [22],-19.6%
same,inhibition,[15]; [23],-37.4%
same,inhibition,"[15]; single agent, at 0.05 µM",34.4%
same,inhibition,"[15]; single agent, at 5 µM",4.49%
C[n+]1ccc(-c2c3nc(c(-c4cc[n+](C)cc4)c4ccc([nH]4)c(-c4cc[n+](C)cc4)c4nc(c(-c5cc[n+](C)cc5)c5ccc2[nH]5)C=C4)C=C3)cc1,inhibition,[1]; [16],-16.4% (inactive)
same,inhibition,[1]; [17],4.93%
same,inhibition,[1]; [18],-7.27%
same,inhibition,[1]; [19],5.45%
same,inhibition,[1]; [20],-7.43%
same,inhibition,[1]; [21],6.44%
same,inhibition,"[2]; BGB combo, at 5 µM",-33%
same,inhibition,[2]; at 0.5 µM,-31.4% (inactive)
same,inhibition,"[2]; cisplatin combo, at 5 µM",-48.7%
same,inhibition,[2]; [22],-41%
same,inhibition,[2]; [23],-34.4%
same,inhibition,"[2]; single agent, at 5 µM",-48.2%
same,inhibition,"[3]; BGB IC20 combo, at 0.005 µM",-7.96%
same,inhibition,"[3]; BGB IC40 combo, at 0.005 µM",-38.9%
same,inhibition,"[3]; BGB IC40 combo, at 0.05 µM",-28.5%
same,inhibition,[3]; at 0.5 µM,-22.5% (inactive)
same,inhibition,"[3]; cisplatin combo, at 0.05 µM",-33.6%
same,inhibition,"[3]; cisplatin combo, at 0.5 µM",-35.2%
same,inhibition,"[3]; cisplatin combo, at 5 µM",-30.8%
same,inhibition,[3]; [24],-3.94%
same,inhibition,[4]; at 0.5 µM,-33.2% (inactive)
same,inhibition,[4]; [19],-38.7%
same,inhibition,[4]; [25],-36.8%
same,inhibition,[4]; [26],-24.6%
same,inhibition,[5]; at 0.5 µM,-31.3% (inactive)
same,inhibition,[5]; [27],-48.7%
same,inhibition,[5]; [28],-28.8%
same,inhibition,[5]; [29],-29.2%
same,inhibition,[5]; [30],1.2%
same,inhibition,"[5]; single agent, at 5 µM",-24.3%
same,inhibition,[6]; at 0.5 µM,-75.6% (inactive)
same,inhibition,[6]; [31],-55.7%
same,inhibition,[6]; [32],-59.6%
same,inhibition,[7]; at 0.5 µM,-18.1% (inactive)
same,inhibition,[7]; [33],-21.5%
same,inhibition,[7]; [34],-12.4%
same,inhibition,[8]; at 0.5 µM,-15% (inactive)
same,inhibition,[8]; [35],-39.4%
same,inhibition,[8]; [36],-10%
same,inhibition,[9]; at 0.5 µM,-18.1% (inactive)
same,inhibition,[9]; [25],-16.6%
same,inhibition,[9]; [26],-12.4%
same,inhibition,[10]; at 0.5 µM,-9.73% (inactive)
same,inhibition,[10]; [37],-10.7%
same,inhibition,[10]; [38],-18%
same,inhibition,[10]; [39],-7.22%
same,inhibition,[10]; [40],-11.9%
same,inhibition,[11]; [41],-36.3%
same,inhibition,[11]; at 0.5 µM,-17.4% (inactive)
same,inhibition,[11]; [42],-6.54%
same,inhibition,[12],-1.53% (inactive)
same,inhibition,[12]; [43],4.28%
same,inhibition,[12]; [44],3.89%
same,inhibition,[13]; at 0.5 µM,-2.03% (inactive)
same,inhibition,[13]; [45],-16.4%
same,inhibition,"[13]; cisplatin combination, at 5 µM",4.22%
same,inhibition,[13]; [46],-24.6%
same,inhibition,"[13]; single agent, at 5 µM",-14.3%
same,inhibition,[14]; at 0.5 µM,-13.6% (inactive)
same,inhibition,"[14]; cisplatin combo, at 5 µM",1.63%
same,inhibition,[14]; [47],-15.7%
same,inhibition,[14]; [25],-4.98%
same,inhibition,"[14]; single agent, at 5 µM",-32.1%
same,inhibition,[15]; at 0.5 µM,-40.2% (inactive)
same,inhibition,[15]; [22],-36.3%
same,inhibition,[15]; [23],-42.2%
same,inhibition,"[15]; single agent, at 0.05 µM",-36.8%
same,inhibition,"[15]; single agent, at 5 µM",45%
